The record followed here is the supplement of paper PMC4723716.

± gives the uncertainty stated by the source. The full ranking holds about 9,900 compounds; the median of “viability index relative to DMSO control” is about 1, and the lowest 2% start at about 0.85. For the sample, the lowest values were picked, then their nearest neighbours and some compounds at random.

This assay concerns Plasmodium falciparum NF54 stage V gametocytes. Briefly: viability index relative to DMSO control (fraction); higher = less gametocyte killing. The settings on record: 2.5 µM, library set: Broad Institute DOS, incubation time: 72 h. The method, boiled down: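 P. falciparum NF54 stage V gametocytes in serum-free screening medium (0.75% gametocytemia, 1.25% hematocrit, 10 µl) were incubated with compound at 2.5 µM in 1,536-well plates for 72 hr at 37°C under low oxygen. Then 3 µl of 2.5 µM MitoTracker Red CMXRos plus 0.13% saponin was added for one to two hours. One field per well was imaged, 20–70 µm2 red particles were counted, and the viability index was the count divided by the plate mean of DMSO wells.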
Take `O=C(NC[C@H]1[C@H](c2ccccc2)[C@@H](CO)N1Cc1ccccn1)C1CCCC1`: the viability index amounted to 0.9562 ± 0.0077. Next, `C[C@@H]1CN([C@H](C)CO)C(=O)c2ccccc2-c2ccccc2CO[C@@H]1CN(C)Cc1cccc2c1OCCCO2`: 0.941 ± 0.019; `COc1ccc2c3c([C@@H](CO)N(C[C@]33CN(C3)C(=O)c3cccc(F)c3)C(=O)c3cccc(F)c3)n(C)c2c1`: 0.848 ± 0.02; `COc1cccc(C#Cc2ccc([C@@H]3[C@@H](CO)N4C(=O)CN(C(=O)Cc5cccnc5)C[C@H]34)cc2)c1`: 1.01 ± 0.084. `Cc1ccc(S(=O)(=O)N(C)C[C@@H]2Oc3cc(C#CC4CCCC4)ccc3S(=O)(=O)N([C@@H](C)CO)C[C@H]2C)cc1` yielded a viability index of 0.648 ± 0.17. The result for `CN1C(=O)c2cc(NC(=O)c3ccc4c(c3)OCO4)ccc2OC[C@H]2O[C@@H](CC(=O)O)CC[C@@H]21` reads 1.11 ± 0.071; that for `C/C=C/c1ccc([C@@H]2[C@@H](CO)N3C(=O)CN(S(=O)(=O)c4ccccc4)C[C@@H]23)cc1`, 0.777 ± 0.16; that for `Cc1noc(C)c1NC(=O)N[C@@H]1C=C[C@@H](CC(=O)Nc2ccc(-c3ccccc3)cc2)O[C@@H]1CO`, 0.979 ± 0.1. Next, `COc1ccc2c3c([nH]c2c1)[C@@H](CO)N(Cc1ccccc1)C[C@]31CCN(Cc2cncnc2)CC1`: 0.849 ± 0.064. Regarding `C[C@H]1CN([C@@H](C)CO)S(=O)(=O)c2ccc(C#Cc3cccc(F)c3)cc2O[C@H]1CN(C)S(=O)(=O)c1cn(C)cn1`, the viability index was found to be 1.04 ± 0.054.

Turning to `COc1ccc2c3c([nH]c2c1)[C@H](CO)N(C[C@]31CCN(Cc2cncnc2)CC1)C(=O)CN(C)C`, the viability index was 0.991 ± 0.06. The result for `Cc1noc(C)c1S(=O)(=O)N(C)C[C@@H]1OCCCC[C@@H](C)Oc2ccc(N(C)C)cc2C(=O)N([C@@H](C)CO)C[C@@H]1C` reads 1.08 ± 0.068. Next, `COc1cccc(S(=O)(=O)N2CCCCN3[C@@H](CO)[C@H](c4ccc(C#CCC(C)C)cc4)[C@@H]3C2)c1`: 1.01 ± 0.053; `CC(C)CC#Cc1ccc([C@H]2[C@@H](CO)N3CCCCN(C(=O)Nc4ccccc4)C[C@H]23)cc1`: 0.782 ± 0.084; `C[C@H](CO)N1C[C@H](C)[C@H](CN(C)CC2CC2)Oc2ccc(NC(=O)CCC(F)(F)F)cc2CC1=O`: 0.953 ± 0.022.

The compound `Cc1noc(C)c1NC(=O)Nc1ccc2c(c1)C(=O)N([C@@H](C)CO)C[C@H](C)[C@H](CN(C)S(=O)(=O)c1cccs1)OCCCC[C@@H](C)O2` yielded a viability index of 1.09 ± 0.045.

Compound `C/C=C/c1ccc([C@H]2[C@H](CO)N(S(C)(=O)=O)[C@H]2CNCC2CCC2)cc1` came in with a viability index of 0.688 ± 0.08.

As to `C[C@@H]1CN([C@H](C)CO)C(=O)c2ccccc2-c2ccccc2CO[C@@H]1CN(C)Cc1ccc(Oc2ccccc2)cc1`, the viability index turned out to be 1.028 ± 0.0055. As to `COc1ccc2c3c([C@H](CO)N(C[C@]33CCN(CC3)C(=O)Nc3ccc(F)cc3F)C(=O)Nc3ccc(F)cc3)n(C)c2c1`, the viability index was determined as 1.04 ± 0.029. Compound `C[C@@H]1CN([C@H](C)CO)C(=O)c2cccc(NC(=O)NC3CCCCC3)c2O[C@H]1CN(C)Cc1ccc(C(F)(F)F)cc1` returned a viability index of 1.01 ± 0.083.

For the compound `C[C@H]1CN([C@@H](C)CO)C(=O)c2cc(/C=C/c3ccccc3)cnc2O[C@H]1CN(C)S(=O)(=O)c1ccccc1F`, the viability index was 1.03 ± 0.12. Next, `N#C[C@@H]1[C@@H](c2ccc(-c3cccc(F)c3)cc2)[C@H](CO)N1C(=O)NC1CCCC1`: 0.935 ± 0.064.

With `CN1c2ccc(-c3ccc(F)cc3)cc2[C@@H]2[C@@H](CCN2C(=O)Cc2cccnc2)[C@@H]1CO`, the viability index was 1.09 ± 0.061.

`O=C(c1ccc2c(c1)OCO2)N1C[C@@H]2N[C@H](C1)[C@@H]2c1ccc(/C=C/c2ccccc2)cc1` registered a viability index of 0.731 ± 0.086.
